Results on 40 molecules are retold here after PubChem BioAssay (NCATS).

Values joined by “and” are separate entries in the source; they are usually repeats but may differ in a detail not shown here. Identical values can stand only once. Results filed as inconclusive are left out. A call without a number means that no potency is given here. Unmarked numbers belong to inactive results. Active and inactive are the calls of the source. Calls follow the shape of the dose curve; as a rule, active = well fitted cell-killing curve with a large enough effect; inconclusive = small, poorly fitted or top-dose-only effect, or effect the other way; inactive = no such curve, though single readings can be large or run the other way.
Potency is read from the fitted curve at half-maximal effect.

The assay is described as follows: Viability qHTS for spleen associated tyrosine kinase inhibitor (SYKi) drug resistant MV4-11 cells (AID 1963824). Also: nearly all actives have a fitted effect of over 35% in size. The settings on record: SYKi-resistant MV4-11 viability, CellTiter-Glo, 72 h; series mostly up to 45 µM. The text has this: Department of Medicine, Hematology/Oncology
University Hospital Frankfurt, Germany.
Trials have shown promising clinical activity of the selective SYK inhibitor entospletinib in patients with high expressing HOXA9/MEIS1 acute leukemias. As the development of resistance mechanisms is a common problem in the use of targeted drugs, we performed a chemical library screen to identify drug sensitivities in SYK inhibitor resistant AML cells. […] Glucocorticoids are potent immunosuppressants which work in part by inhibiting the transcription of cytokine genes.
Described herein is a viability screen to look for activity in the SYK inhibitor drug resistant cell line against four NCATS compound libraries (MIPE 5.0, NPC, NPACT, and Kinase) totaling 11372 compounds. Active hits were reacquired for confirmation and further secondary assay testing.
SEQUENCE No. (e.g., 1, 2, 3, etc.); […] (e.g., Cells, Incubation, Reagent, etc.); VALUE; DESCRIPTION.
1; Media; 2uL; white, solid-bottom Corning assay plate.
2; Compounds; 23nL; Echo acoustic dispenser.
3; Cell; 5uL; 500 cells per well.
4: Incubation; 72hr; 37 C, 5% CO2, 95% humidity.
5; Reagent; 3uL; CellTiter-Glo reagent (Promega).
6; Incubation; 10min; room temperature.
7; Detection; Luminescence; ViewLux plate reader (PerkinElmer).
NOTES (numbers refer to Sequence numbers above
1. Quantitative high-throughput screening (qHTS) of small molecule compounds was conducted on drug resistant SYKi MV4-11 cell line.
2. Twenty-three nanoliter of small molecule compounds were added to each assay plates using the Echo acoustic dispenser (Beckman Coulter).
3. Cells were seeded into the assay plates at a final density of 500 cells in 5uL of media per well using the Multidrop Combi dispenser.
4. Plates were covered with stainless steel gasketed lids and incubated for 72 hours at standard cell culture conditions.
5. Viability was assessed by adding 3uL of CellTiter-Glo detection reagent (Promega).
6. Plates were covered with gasket lids and incubated for 10 minutes at room temperature.
7. Luminescence was measured on a ViewLux plate reader (PerkinElmer).
A general note: qHTS replaces the single test concentration by a dilution series.
As to `CC(C)(C)c1nnc(NS(=O)(=O)c2ccccc2)s1`, the Potency entry was “inactive”.

Regarding `COc1cccc2c1C(=O)c1c(O)c3c(c(O)c1C2=O)C[C@@](O)(C(C)=O)C[C@@H]3O[C@H]1C[C@H](N)[C@H](O)[C@H](C)O1`, the Potency is 42.2 nM (active) and 18.6 nM (active).

On to `C=C1C(O)C(O)C2(CC3C(C)=CCC4C(C)(C(=O)O)CCCC34C)OC2C1O` (stereo not given), for which the Potency entry is “inactive”.

As for `CC1(C)CC2C3=CCC4C5(C)CCC(OC6OC(CO)C(O)C(OC7OC(CO)C(O)C(OC8OC(CO)C(O)C(OC9OC(COC%10OC(CO)C(O)C(O)C%10O)C(O)C(O)C9O)C8O)C7O)C6O)C(C)(C)C5CCC4(C)C3(C)CCC2(C(=O)O)CC1O` (stereo not given), the viability, % of control is 99.5% [at 9.25 µM].

For the molecule `COC(=O)c1sccc1S(=O)(=O)Nc1ccc(Nc2ccccc2)cc1OC`, the Potency is 3.26 µM (active).

For the molecule `C[C@@H]1[C@H]2[C@H](O[C@@H]3O[C@H](CO)[C@@H](O)[C@H](O)[C@H]3O)OC=C(C(=O)O)[C@H]2C[C@@H]1O`, the Potency entry is “inactive”.

For `CC(O)(C(=O)C1CC1(CO)COC1OC(CO)C(O)C(O)C1O)C1C(O)CC2C3CC=C4CC(O)CC(O)C4(C)C3C(O)CC21C` (stereo not given), the Potency was 0.217 µM (active).

In the case of `COC(c1ccccc1)(c1ccccc1)[C@H](Oc1nc(C)cc(C)n1)C(=O)O`, the Potency result is “inactive”.

For the molecule `C=C(C)C1CCC2(C(=O)O)CCC3(C(=O)O)C(CCC4C5(C)CCC(O)C(C)(C(=O)O)C5CCC43C)C12` (stereo not given), the Potency result is “inactive”.

Turning to `CCOC(=O)[C@H](CCc1ccccc1)N[C@@H](C)C(=O)N1C2CCCCC2C[C@H]1C(=O)O` (stereo not given in full), the Potency was 6.51 µM (active).

For `Oc1ccc([C@@H]2Oc3ccc(O)cc3[C@@H]3CCC[C@@H]32)cc1`, the Potency was 4.61 µM (active).

As for `CCN(CC)CCCCNc1ncc2cc(-c3c(Cl)cccc3Cl)c(NC(=O)NC(C)(C)C)nc2n1`, the Potency was 0.58 µM (active).

`CC1c2cccc(O)c2C(O)=C2C(=O)C3(O)C(O)=C(C(N)=O)C(=O)C(N(C)C)C3C(O)C21` (stereo not given): the Potency is 11.8 µM (active).

In the case of `COc1cc(C(=O)OC[C@@]2(O)CO[C@@H](O[C@H]3[C@H](Oc4ccc(C(=O)O)cc4OC)O[C@H](CO)[C@@H](O)[C@@H]3O)[C@@H]2O)ccc1O`, the Potency entry is “inactive”.

On to `Nc1ccc(-c2ccnc(NCCCNC(=O)c3c(Cl)cccc3Cl)n2)cc1`, for which the Potency was 1.3 µM (active).

On to `CCC[C@H](N[C@@H](C)C(=O)N1[C@H](C(=O)O)C[C@@H]2CCCC[C@@H]21)C(=O)O`, for which the Potency result was “inactive”.

Consider `CO[C@H]1C[C@@H]2CC[C@@H](C)[C@@](O)(O2)C(=O)C(=O)N2CCCC[C@H]2C(=O)O[C@H]([C@H](C)C[C@@H]2CC[C@@H](OC(=O)C(C)(CO)CO)[C@H](OC)C2)CC(=O)[C@H](C)/C=C(\C)[C@@H](O)[C@@H](OC)C(=O)[C@H](C)C[C@H](C)/C=C/C=C/C=C/1C`, for which the Potency is 10.2 µM (active).

`CC(=O)O[C@@](C)(C(=O)/C=C/C(C)(C)O)[C@H]1[C@H](O)C[C@@]2(C)[C@@H]3CC=C4[C@@H](C=C(O)C(=O)C4(C)C)[C@]3(C)C(=O)C[C@]12C`: the Potency was 0.252 µM (active).

Consider `CO[C@H]1C=C2C(CC[C@H](O[C@@H]3O[C@H](CO)[C@@H](O)[C@@H](O)[C@H]3O)C2(C)C)[C@]2(C)CC[C@]3(C)C([C@H](C)C(O)C(C=C(C)C)O[C@@H]4O[C@H](CO)[C@@H](O)[C@@H](O)[C@H]4O)CC[C@@]3(C)C12` (stereo not given in full), for which the viability, % of control is 90.7% [at 9.25 µM].

As to `Cc1ccccc1CN1CCn2c1nc1c(c2=O)CN(Cc2ccccc2)CC1`, the Potency entry was “inactive”.

Consider `CC1CC2(O)OC(=O)C3=C2C(CCC3)[C@@]12C[C@@H](c1ccoc1)OC2=O` (stereo not given in full), for which the Potency entry was “inactive”.

For the molecule `C[C@@H]1O[C@@H](O[C@H]2[C@@H]3C=CO[C@@H](O[C@@H]4O[C@H](CO)[C@@H](O)[C@H](O)[C@H]4O)[C@@H]3[C@@]3(CO)O[C@@H]23)[C@H](O)[C@H](OC(=O)/C=C/c2ccccc2)[C@H]1O`, the Potency was 6.11 µM (active).

Turning to `C[C@@H]1O[C@@H](O[C@H]2CC[C@@]3(C)C(CC[C@]4(C)C3CC=C3[C@@H]5CC(C)(C)CC[C@]5(C(=O)O[C@@H]5O[C@H](CO)[C@@H](O)[C@H](O)[C@H]5O)CC[C@]34C)[C@]2(C)CO)[C@H](O)[C@H](O[C@@H]2O[C@H](CO)[C@@H](O)[C@H](O)[C@H]2O)[C@H]1O` (stereo not given in full), the Potency is 3.9 µM (active).

Regarding `COC(=O)N1CCC(n2ncc3c(N4CCOCC4)nc(-c4ccc(NC(=O)Nc5ccc(CO)cc5)cc4)nc32)CC1`, the Potency was 0.0184 µM (active).

On to `CN(Cc1ccccc1)C(=O)c1ccc(S(=O)(=O)Nc2ccccc2)cc1`, for which the Potency was 14.8 µM (active).

`O=C(c1ccc(F)cc1)C1CCN(CCn2c(=O)nc3n(c2=O)CCCC3)CC1`: the Potency result is “inactive”.

For `N[C@H](C(=O)O)c1ccc(O)cc1`, the Potency entry is “inactive”.

On to `Cc1cc(C(=O)N2Cc3cnn(C)c3Nc3ccccc32)ccc1CNC(=O)N1CCC[C@H]1C(=S)N1CCCN(C)CC1`, for which the Potency entry was “inactive”.

As to `C=C1[C@H](OC(C)=O)[C@H]2[C@@H](OC(C)=O)[C@](C)(OC(C)=O)C[C@]2(OC(C)=O)C(=O)[C@H](C)/C=C/C(C)(C)C(=O)[C@H](OC(=O)C(C)C)[C@H]1OC(C)=O`, the Potency entry was “inactive”.

Regarding `CC(=O)OC1C(O)CC2(C)C(CCC3(C)C2CC=C2C4C5(CCC(CO[C@@H]6O[C@H](CO)[C@@H](O)[C@H](O)[C@H]6O)(OC5=O)C4(C)O)C(O)CC23C)C1(C)C` (stereo not given in full), the Potency entry was “inactive”.

Regarding `CCC1(C)CC(=O)NC1=O` (stereo not given), the Potency result is “inactive”.

For `CCN(CC)CCN`, the Potency result is “inactive”.

On to `C=C1C[C@@]2(O)O[C@@]3(C[C@H]2C(C)C)[C@@H](C)CC[C@@H]13`, for which the Potency result is “inactive”.

With `Cc1ccc([N+](=O)[O-])cc1S(=O)(=O)N(C)/N=C/c1cnc2ccc(Br)cn12`, the Potency is 16.4 nM (active) and 46.8 nM (active).

As to `CN1CCN(c2cc(C(=O)Nc3ccc4c(c3)-c3c(c(C(N)=O)nn3-c3ccc(F)cc3)CC4)c(Cl)cn2)CC1`, the Potency is 2.59 µM (active).

In the case of `O=C(O)Cc1cn([C@@H]2OC[C@@H](O[C@@H]3O[C@H](CO)[C@@H](O)[C@H](O)[C@H]3O)[C@H](O)[C@H]2O[C@@H]2O[C@H](CO)[C@@H](O)[C@H](O)[C@H]2O)c2ccccc12`, the Potency entry is “inactive”.

Consider `CCn1cc(C(=O)O)c(=O)c2cc(F)c(N3CCNC(C)C3)c(F)c21` (stereo not given), for which the Potency result is “inactive”.

Turning to `CCC(=O)O[C@H]1[C@H](O[C@@H]2[C@@H](C)[C@H](O[C@H]3C[C@@](C)(OC)[C@@H](O)[C@H](C)O3)[C@@H](C)C(=O)O[C@H](CC)[C@@](C)(O)[C@H](O)[C@@H](C)C(=O)[C@H](C)C[C@@]2(C)O)O[C@H](C)C[C@@H]1N(C)C`, the Potency entry is “inactive”.

Turning to `COc1cnc(NS(=O)(=O)c2ccc(N)cc2)nc1`, the Potency result was “inactive”.

Regarding `OC[C@H]1O[C@@H](Oc2cc(O)cc(-c3cc4ccc(O)cc4o3)c2)[C@H](O)[C@@H](O)[C@@H]1O`, the Potency is 4.47 µM (active).
